# Reference: PubChem BioAssay AID2315 (National Center for Advancing Translational Sciences (NCATS), 2010)
# The campaign covered roughly 290,000 compounds. About 27,000 (9.3%) were called active. This is one part of a sample in which actives are shown more often than they occur. Unmarked numbers belong to inactive results. Cut-off read from the data, not from the text of the source: active = inhibition mostly above about 28% (no sharp cut-off); inactive = mostly below about 43%.
# Assay: A qHTS for Small Molecule Inhibitors of Shiga Toxin; for inhibition: 0% is about no effect
# Conditions: Vero cells, Shiga toxin protein synthesis inhibition reporter; at 38.7 µM, stronger effect = higher value
row,Structure (SMILES),inhibition
1,Cc1ccc(S(=O)(=O)N2CCN(C(=O)COC(=O)c3c(C)noc3C)CC2)c(C)c1,-4.13%
2,Cc1cccc(C(=O)Nc2ccc(Oc3cnccn3)cc2)c1,57.2% (active)
3,COc1ccc(CCN2C(=O)C(C)=C(C)C2=O)cc1OC,17.7%
4,CCOC(=O)N1CCN(C(=O)COCc2cc(-c3ccc4c(c3)OCO4)on2)CC1,-7.65%
5,O=C(N/C(=C/c1ccc(Cl)cc1)C(=O)N1CCCCC1)c1ccco1,5.11%
6,COC(=O)c1ccc(/C=N\n2c(C)nnc2C)cc1,8.68%
7,c1ccc(-n2ncc(-c3nn[nH]n3)n2)cc1,-22.5%
8,C/C(=N/NS(=O)(=O)c1ccccc1)c1ccc(NC(=O)C(F)(F)F)cc1,-9.75%
9,Cc1nc2ccc(NC(=O)N3CCC(c4ccccc4)C3)cc2nc1C (stereo not drawn),2.35%
10,O=C(NC1CCN(S(=O)(=O)c2ccc(F)cc2)CC1)c1ccccc1,-7.58%
11,CCc1cc(C(c2ccccc2OC)N2CCOCC2)c(NC(=O)c2ccccc2)s1 (stereo not drawn),33.3%
12,Cc1cccc(-c2noc(-c3ccc(F)cc3)n2)c1,152% (active)
13,Cc1cccc(C(=O)OC(C)CN2CCCC2)c1 (stereo not drawn),5.97%
14,CC(C)[C@H](NC(=O)N1CCn2c1nc1ccccc12)C(=O)NCCc1ccccc1,31.8%
15,C/C(=N/Nc1nc(-c2ccccc2)c(CC(=O)O)s1)c1ccccc1,68.4% (active)
16,NC1=NN(c2cccc(C(=O)O)c2)C(=O)C1,143% (active)
17,COC(=O)c1ccccc1NC(=O)CSc1n[nH]c(-c2ccncc2)n1,4.61%
18,Cc1ccc(F)cc1NC(=O)c1ccc2c(c1)OCO2,43.8% (active)
19,Cc1cccc(N2C(=O)NC(=O)/C(=C\c3cnn(-c4ccccc4)c3)C2=O)c1,65.5% (active)
20,CCc1ccccc1NC(=O)CCOc1ccccc1,-7.03%
21,COCCn1cnc2c1c(=O)n(Cc1ccc(Br)cc1)c(=O)n2Cc1ccccc1,15.6%
22,COc1ccc(NC(=O)CCC(=O)Nc2cc(OC)c(NC(=O)c3ccco3)cc2OC)c(OC)c1,2.68%
23,Cc1cc2c(c(=O)n1Cc1ccccc1)C1O[C@](CCCCN3C(=O)c4ccccc4C3=O)(Cc3ccccc31)O2,inactive
24,CCNC(=S)NNC(=O)Cc1ccccc1,-8.55%
25,CC(C)=CCN1CCN(CCCc2ccccc2)CC1CCO (stereo not drawn),-4.24%
26,CN1C/C(=C/c2cccs2)C(=O)/C(=C\c2cccs2)C1,66.1%

row,Structure (SMILES),inhibition
1,Cc1cc(=O)[nH]c(SCc2cccc(F)c2)n1,-4.74%
2,CCOCCOC(=O)C1=C(C)NC(=O)NC1c1ccc2c(c1)OCO2 (stereo not drawn),-11.9%
3,CC(NC(=O)Cn1cc(C(F)(F)F)cc(Cl)c1=O)c1ccccc1 (stereo not drawn),-1.42%
4,O=C(Nc1nnc(C2CC2)s1)c1ccccn1,109% (active)
5,O=C(NCCCN1CCCCC1)C1CC(=O)N(CCc2ccccc2)C1 (stereo not drawn),-8.56%
6,CCOc1ccc(NC(=O)c2nc(SCC)ncc2Cl)cc1,-3.26%
7,O=C(O)c1ccccc1-c1ccccc1C(=O)NCc1cccnc1,-3.52%
8,Cc1ccc(C(=O)COC(=O)CCN2C(=O)C3C4CCC(C4)C3C2=O)cc1C (stereo not drawn),34.8%
9,Cn1c(=O)c2c(SCC(=O)NCC3CCCO3)nc(CC(C)(C)C)nc2n(C)c1=O (stereo not drawn),-7.65%
10,CC(=O)c1ccc(N2CCN(S(=O)(=O)c3ccc4c(c3)CC(=O)N4C)CC2)cc1,54.4% (active)
11,O=C1C2C3C=CC(C4CC34)C2C(=O)N1/N=C/c1ccc(-c2ccccc2[N+](=O)[O-])o1 (stereo not drawn),61.9%
12,COc1ccc(OCC(O)CN(C)C(=O)C(C)Oc2ccccc2)cc1 (stereo not drawn),-1.44%
13,CCOC(=O)C1CCN(Cc2c(C(=O)N3CCOCC3)nc3c(C)cccn23)CC1,-32.7%
14,COc1cc(NC(=O)c2cccnc2SC)cc(OC)c1,10.8%
15,CC(C)CN(C(=O)c1cccc(S(=O)(=O)N2CCCCC2)c1)C1CCS(=O)(=O)C1 (stereo not drawn),-6.54%
16,Cc1nn(-c2ccccc2)c2c1c(C)c(CCC(=O)NCC1CCCO1)c(=O)n2C (stereo not drawn),-2.28%
17,COc1ccccc1N1CCN(C(=O)c2cc3c(-c4ccc(Cl)cc4)nn(C)c3s2)CC1,19.3%
18,COc1ccc(S(=O)(=O)N2CCOCC2)cc1C(=O)Nc1nc2ccccc2s1,-1.04%
19,COc1ccc(CN(C)C(=O)Cc2ccsc2)c(OC)c1OC,-10.3%
20,Cc1ccn2c(c1)nc(=O)c1cc(S(=O)(=O)N3CCC(C)CC3)ccc12,14.3%
21,CCCOc1ccc(C2=CSC3=NCCN23)cc1Cl,-7.6%
22,Cc1ccc(S(=O)(=O)N2CCC(C)CC2)cc1C(=O)NCc1ccccn1,5.07%
23,COc1ccc(Nc2nnc(C)c3ccccc23)cc1,106% (active)
24,CC(C)c1ccc(NC(=S)NC2CC3C=CC2C3)cc1 (stereo not drawn),81.8% (active)
25,COc1ccccc1-c1nnc(SCC(=O)Nc2cc(C)on2)o1,18.4%
26,Cc1cc(C)nc(N/N=C/c2c(CO)cnc(C)c2O)n1,3.16%

row,Structure (SMILES),inhibition
1,COCCNC(=O)COc1ccc(N(C)S(=O)(=O)c2ccc3ccccc3c2)cc1,-8.35%
2,CCC(=O)c1cc2c(cc1NC(=O)c1cccs1)OCCO2,-21.9%
3,COc1ccc(CNc2nc3c(c(=O)[nH]c(=O)n3C)n2Cc2ccccc2)cc1,-4.35%
4,COc1ccc(NC(=O)c2cccc3c2C(=O)N(CC2CCCO2)C3)cc1OC (stereo not drawn),3.68%
5,Cc1ccc2c(c1)C1CN(C)CCC1N2C(=S)Nc1ccc(Cl)cc1Cl (stereo not drawn),14.7%
6,Cc1ccc(C(C)C)c(OCCSc2nc3ccccc3n2CC(=O)O)c1,-6.58%
7,Cn1ncc(Br)c1C(=O)NCc1cccs1,20.7%
8,CN(CC1CCCN(CCc2cccc(C(F)(F)F)c2)C1)C(=O)c1ccc2nc[nH]c2c1 (stereo not drawn),-2.32%
9,COC(=O)c1ccc(/C=C2/C(=O)Oc3ccccc32)cc1,-14%
10,Cc1n[nH]c(=O)nc1N/N=C/c1cccs1,29.8% (active)
11,Cc1c(Cl)c([N+](=O)[O-])nn1CC(=O)NCCCN1CCOCC1,-6.5%
12,COc1cc(NS(=O)(=O)c2ccc(NC(=O)c3ccc([N+](=O)[O-])cc3)cc2)ncn1,-2.79%
13,CC(O)c1ccc(OCCN(C)c2ccccn2)cc1 (stereo not drawn),87.4% (active)
14,COC(=O)c1ccc(C(=O)OC)c(NC(=S)N2CCCCC2)c1,12.8%
15,N#C/C(=C/c1ccc(Cl)cc1)NC(=O)c1ccccc1,69.2% (active)
16,CCn1c(CC(=O)Nc2ccccc2C)nnc1SCC(=O)NC1=NCCS1,2.84%
17,CCOC(=O)c1[nH]c2c(c1C)C(=O)CC(c1ccc(N(C)C)cc1)C2 (stereo not drawn),2.86% (active)
18,COc1ccc(C(=O)COC(=O)c2ccc3ccccc3n2)cc1,28.4%
19,CC(C)CCn1cnc2c1c(=O)n(CC(=O)NC(N)=O)c(=O)n2Cc1ccccc1,6.66%
20,CS(=O)(=O)c1ccc(Cl)c(NC(=O)Nc2ccccc2)c1,38.5%
21,COc1ccccc1N1CCN(C(=O)CCS(=O)(=O)c2ccc3c(c2)NC(=O)C(C)S3)CC1 (stereo not drawn),-1.86%
22,CCCc1nnc(SCC(=O)Nc2ccc(C(=O)OCC)cc2)o1,32.8%
23,CC(C)C[C@H](NC(=O)N1CC(=O)Nc2ccccc21)C(=O)N[C@H](Cc1ccccc1)C(=O)O,-3.7%
24,COCCCNC(=O)CN1C(=O)CSc2ccc(S(=O)(=O)N3CCOCC3)cc21,15.9%
25,Cc1cccc(-n2cnc(C(=O)NNC(=S)Nc3ccccc3)c2)n1,-10.7%
26,CN(C)c1ccc(/C=C/C(=O)c2ccc(C(C)(C)C)cc2)cc1[N+](=O)[O-],27.8%

row,Structure (SMILES),inhibition
1,COc1ccc(OCc2ccc(-c3nc4ccccc4c(=O)n3N)o2)cc1,129% (active)
2,Cc1noc(C)c1CSCC(=O)N(CCC(C)C)c1c(N)n(Cc2ccccc2)c(=O)[nH]c1=O,6.62%
3,N#Cc1c(Cl)nc(-c2cccnc2)nc1-c1ccccc1,-3.23%
4,O=C(CNC(=O)C(c1ccccc1)c1ccccc1)N/N=C\c1ccc2c(c1)OCO2,66.2% (active)
5,C=CCc1ccccc1OCC(=O)N/N=C/c1ccccc1OCC,13.2%
6,COc1cccc(-n2c(=S)sc3c(=O)n(-c4ccccc4OC)c(SCC4OCCO4)nc32)c1,-11.3%
7,N#C/C(=C\c1cccnc1)C(=O)Nc1ccc(SC(F)F)cc1,36.4%
8,Cc1cc(NC(=O)CSc2nc(=O)cc(N)n2-c2ccc(F)cc2)no1,9.91%
9,CCOC(=O)[C@@H]1[C@H]2COc3cc(OC)ccc3[C@H]2N2C(=O)N(c3ccc(F)cc3)C(=O)[C@]12C,-4.71%
10,COc1ccc(N=C(C)c2sc3ccccc3c2O)cc1,122% (active)
11,CCNc1c(NS(=O)(=O)c2ccc(C3CCCCC3)cc2)c(=O)oc2ccccc12,-11.4%
12,Cc1ccc(S(=O)(=O)N2CCC3(CC2)OCCO3)c(C)c1,19.9%
13,CCSCc1nc(N)nc(NCCc2ccccc2)n1,15.6%
14,CNC(=O)c1cc2c(ccc3ccccc32)oc1=N,30.1%
15,Cc1ccc(NS(=O)(=O)c2ccc(F)cc2)nc1,-8.43%
16,COc1ccccc1C(=O)N(Cc1ccc(C)o1)C1CCS(=O)(=O)C1 (stereo not drawn),-7.17%
17,CC(C)(C)SCCSC1=CC(=O)CC(c2ccccc2)C1 (stereo not drawn),75.7% (active)
18,Cn1c(CSCC(=O)Nc2ccccc2)nnc1SCc1ccccc1,18.4%
19,CCC(=O)Oc1cccc(C(=O)Nc2ccc(-c3nnc(-c4ccco4)o3)cc2)c1,90.4% (active)
20,CCN(CC)CCn1cnc2c1c(=O)[nH]c(=O)n2Cc1ccccc1,-12.7%
21,Cc1ccc(Nc2c(F)c(F)c(F)c(F)c2C(=O)O)c(C)c1,-5.02%
22,COc1cccc(CNC(=O)c2n[nH]c3ccccc23)c1,31.3% (active)
23,Oc1ccc(N2CCN(C(=S)NCc3ccccc3)CC2)cc1,17.4%
24,Brc1c(CSc2nncc3ccccc23)nc2ccccn12,44.5% (active)
25,O=C(COC(=O)/C=C/c1cccs1)NC1CCCCC1,10.6%
